This is an account of results in PubChem BioAssay (NCATS).

Experiment [1] is described as follows: qHTS profiling for inhibitors of Plasmodium falciparum proliferation (AID 504749).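 For activity, negative = inhibition: 0% = DMSO vehicle and full inhibition = artemisinin control.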 Note: nearly all actives have a fitted effect of over 60% in size. Conditions: P. falciparum in erythrocytes, SYBR Green DNA, 72 h. The essentials:
(§1)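 P. falciparum-infected erythrocytes (0.3% parasitemia, 2.5% hematocrit final) were exposed to compounds for 72 h at 37 C in 5% CO2, then lysed with SYBR Green buffer overnight at room temperature; parasite DNA fluorescence was normalized to artemisinin and DMSO controls.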

Another experiment concerns 3D7. The experiment is described as above. Conditions: P. falciparum in erythrocytes, SYBR Green DNA, 72 h; series mostly up to 28.7 µM. Put shortly:
as §1

In the next experiment the test system is AA1029. The description is as above. The conditions noted are these: P. falciparum in erythrocytes, SYBR Green DNA, 72 h; series mostly up to 28.7 µM. Put shortly:
as §1

The test system of the next experiment is AS120. The description is as above. The conditions noted are these: P. falciparum in erythrocytes, SYBR Green DNA, 72 h; series mostly up to 28.7 µM. The essentials:
as §1

The test system of a further experiment is ATS189. The experiment is described as above. Conditions: P. falciparum in erythrocytes, SYBR Green DNA, 72 h; series mostly up to 28.7 µM. Put shortly: as §1
The next experiment deals with ATS95. Described as above. Conditions: P. falciparum in erythrocytes, SYBR Green DNA, 72 h; series mostly up to 28.7 µM. The essentials:
as §1

Another experiment deals with C2A. The description is as above. Conditions: P. falciparum in erythrocytes, SYBR Green DNA, 72 h; series mostly up to 28.7 µM. The essentials:
as §1

For the next experiment, the system named is CP185. The description is as above. Conditions: P. falciparum in erythrocytes, SYBR Green DNA, 72 h; series mostly up to 28.7 µM. Put shortly:
as §1

The subject of the next experiment is CP191. The experiment is described as above. The conditions noted are these: P. falciparum in erythrocytes, SYBR Green DNA, 72 h; series mostly up to 28.7 µM. Put shortly: as §1
A further experiment has as its system CP192. The experiment is described as above. Conditions: P. falciparum in erythrocytes, SYBR Green DNA, 72 h; series mostly up to 28.7 µM. Put shortly:
as §1

The subject of a further experiment is CP194. The description is as above. Conditions: P. falciparum in erythrocytes, SYBR Green DNA, 72 h; series mostly up to 28.7 µM. The essentials: as §1
A further experiment relates to CP201. The experiment is described as above. Conditions: P. falciparum in erythrocytes, SYBR Green DNA, 72 h; series mostly up to 28.7 µM. The essentials: as §1
The next experiment has as its system 7G8. The description is as above. The conditions noted are these: P. falciparum in erythrocytes, SYBR Green DNA, 72 h; series mostly up to 28.7 µM. Put shortly: as §1
The mark [2] stands for this setting: at 28.7 µM (top of the series), parasite line A.
Where [3] appears, read: at 28.7 µM (top of the series), parasite line B.

Records with an inconclusive call do not appear. Unmarked numbers belong to inactive results. The source made the active and inactive calls. Calls come from the whole dose curve; as a rule, active = well fitted inhibition curve with a large enough effect; inconclusive = small, poorly fitted or top-dose-only effect; inactive = flat fitted curve, though single readings scatter.
Potency is the fitted concentration of half-maximal effect.

Turning to `Cc1c(NC(=O)c2cccnc2)c(=O)n(-c2ccccc2)n1C`, the activity, negative = inhibition is 17.3% in experiment [1] (at 12.8 µM (top of the series), parasite line A) and 5.39% in experiment [1] (at 12.8 µM (top of the series), parasite line B). The Potency result with 3D7, with AA1029, with AS120, in the experiment with ATS189, with ATS95 and with C2A was “inactive” each time. For the same compound, the Potency entry in the experiment with CP185 is “inactive”. Besides, the result in the experiment with CP191, with CP192, with CP194 and in the experiment on CP201 was inactive.

As to `CC(=O)Oc1cccc(O)c1`, the figures for the activity, negative = inhibition in experiment [1] (setting [2]) and in experiment [1] (setting [3]) were 4.48% and 12.6%, respectively. Moreover, the Potency entry in the experiment on 3D7, in the experiment on AA1029, in the experiment on AS120, in the experiment on ATS189, in the experiment with ATS95 and in the experiment with C2A was “inactive” in each case. In addition, the Potency result in the experiment on CP185 was “inactive”. Moreover, the call in the experiment on CP191, in the experiment with CP192, with CP194 and in the experiment with CP201 was inactive.

As to `O=C(c1ccccc1)C(O)c1ccccc1` (stereo not given), in experiment [1] (setting [3]), the activity, negative = inhibition is -14.9%. Also, the Potency result in the experiment with 3D7, in the experiment with 7G8, in the experiment with AA1029, in the experiment with AS120, in the experiment with ATS189 and in the experiment on ATS95 was “inactive” throughout. In addition, the Potency result with C2A and in the experiment with CP185 was “inactive” each time. Moreover, the outcome in the experiment on CP191, with CP192, in the experiment on CP194 and with CP201 was inactive.

Regarding `CC(=O)N(CC(O)CO)c1c(I)c(C(=O)NCC(O)CO)c(I)c(C(=O)NCC(O)CO)c1I` (stereo not given), the activity, negative = inhibition in experiment [1] (setting [2]) was 7.48%; in experiment [1] (setting [3]), 5.34%. In addition, the Potency result with 3D7, in the experiment on AA1029, in the experiment on AS120, with ATS95, in the experiment with C2A and in the experiment with CP185 was “inactive” each time. Moreover, the Potency in the experiment on 7G8 is 11.2 µM (active). For the same compound, the compound was called inactive with CP192, with CP194 and in the experiment on CP201.

Turning to `C[C@H]1COc2c(C3(N)CC3)c(F)cc3c(=O)c(C(=O)O)cn1c23`, the activity, negative = inhibition in [1] (setting [2]) is -1.84%; in [1] (setting [3]) it was -23.2%. Also, the Potency entry with 7G8, with AA1029, in the experiment with AS120, in the experiment on ATS189, in the experiment on ATS95 and with C2A was “inactive” in each case. Also, the Potency result in the experiment on CP185 is “inactive”. For the same compound, the outcome in the experiment on CP191, with CP192, in the experiment with CP194 and in the experiment on CP201 was inactive.

Turning to `O=C1c2ccccc2C(=O)C1c1ccc(Br)cc1`, the Potency with 3D7 and in the experiment with 7G8 was 11.2 µM (active) throughout. Also, the Potency entry with AS120, in the experiment with ATS189, with C2A and in the experiment on CP185 was “inactive” throughout. Moreover, the call with CP192, in the experiment with CP194 and with CP201 was inactive.

As to `CC(=O)N[C@@H](Cc1ccc(O)cc1)C(=O)O`, the activity, negative = inhibition is 9.07% in experiment [1] (setting [2]) and 9.16% in experiment [1] (setting [3]). Further, the Potency result with 3D7, with AA1029, in the experiment with AS120, in the experiment with ATS189, in the experiment on ATS95 and with C2A was “inactive” in each case. The Potency entry in the experiment on CP185 is “inactive”. The call in the experiment with CP191, in the experiment on CP192, in the experiment on CP194 and with CP201 was inactive.

As for `OCC(O)CS` (stereo not given), the activity, negative = inhibition in [1] (setting [2]) was 2.38%. Besides, the Potency result in the experiment on 3D7, in the experiment on 7G8, in the experiment with AA1029, in the experiment on AS120, with ATS189 and in the experiment on ATS95 was “inactive” each time. Also, the Potency result with C2A and in the experiment on CP185 was “inactive” in each case. Further, the result with CP191, with CP192, with CP194 and with CP201 was inactive.

As for `Cc1[nH]c(C)c(Cl)c(=O)c1Cl`, the Potency with 7G8 was 11.2 µM (active). Further, the Potency result in the experiment with AA1029, in the experiment on AS120, in the experiment with ATS189, in the experiment on ATS95, with C2A and with CP185 was “inactive” in each case. Also, the compound was classed as inactive in the experiment with CP192 and in the experiment with CP194.

On to `CCCCCCCCCCC(CO)CCCCCCCC` (stereo not given), for which the activity, negative = inhibition was -1.63% in experiment [1] (setting [2]) and 6.03% in experiment [1] (setting [3]). In addition, the Potency result in the experiment with 3D7, in the experiment with AA1029, with AS120, in the experiment on ATS189, in the experiment on ATS95 and in the experiment with C2A was “inactive” throughout. Also, the Potency result in the experiment with CP185 is “inactive”. The call in the experiment with CP191, in the experiment with CP192, in the experiment with CP194 and with CP201 was inactive.

As to `CCN(CC)CCOC(=O)C(c1ccccc1)c1ccccc1`, the figures for the activity, negative = inhibition in experiment [1] (setting [2]) and in experiment [1] (setting [3]) were -8.73% and -12.1%, respectively. For the same compound, the Potency entry with 3D7, in the experiment on AA1029, in the experiment on AS120, in the experiment with ATS189, in the experiment on ATS95 and with C2A was “inactive” each time. Besides, the Potency result in the experiment with CP185 is “inactive”. In addition, the compound was classed as inactive in the experiment on CP191, in the experiment with CP192, in the experiment on CP194 and in the experiment on CP201.

With `Nc1ccc(S(=O)(=O)c2ccc(N)cc2)cc1`, the figures for the activity, negative = inhibition in [1] (setting [2]) and in experiment [1] (setting [3]) were 2.8% and 7.07%, respectively. Also, the Potency result with 3D7, in the experiment with AA1029, in the experiment with AS120, in the experiment with ATS189, in the experiment on ATS95 and with C2A was “inactive” in each case. In addition, the Potency result in the experiment with CP185 is “inactive”. Besides, the call in the experiment on CP191, in the experiment on CP192, with CP194 and with CP201 was inactive.

Regarding `NC(=O)CCCCC1CCSS1` (stereo not given), the activity, negative = inhibition was -3.84% in [1] (setting [2]) and -4.11% in experiment [1] (setting [3]). Further, the Potency result with 3D7, in the experiment on AA1029, with ATS95, with C2A and with CP185 was “inactive” throughout. Moreover, the compound was called inactive in the experiment on CP191, in the experiment with CP192, in the experiment on CP194 and with CP201.

On to `Nc1c2c(nc3c1CCC3)CCCC2`, for which the Potency with 7G8 is 11.2 µM (active).

Consider `O=C(O)CCCCC1CCSS1` (stereo not given), for which the activity, negative = inhibition in experiment [1] (setting [2]) is 5.2%; in [1] (setting [3]), 12.3%. Besides, the Potency result in the experiment with 3D7, in the experiment with AA1029, with AS120, with ATS189, in the experiment with ATS95 and in the experiment with C2A was “inactive” throughout. The Potency result with CP185 was “inactive”. Moreover, the outcome in the experiment with CP191, in the experiment with CP192, in the experiment on CP194 and in the experiment with CP201 was inactive.

As for `COc1nccnc1NS(=O)(=O)c1ccc(N)cc1`, the activity, negative = inhibition was 0.889% in experiment [1] (setting [2]) and -0.327% in experiment [1] (setting [3]). Also, the Potency entry in the experiment on 7G8, in the experiment on AA1029, in the experiment on AS120, in the experiment on ATS189, with ATS95 and in the experiment on C2A was “inactive” throughout. Besides, in the experiment with CP185, the Potency result is “inactive”. The compound was classed as inactive in the experiment on CP191, in the experiment with CP192, in the experiment with CP194 and with CP201.
